Assay results reported in PubChem BioAssay.
Calls of active or inactive are those of the source.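 The calls were made as follows: active = inhibition at or above 50% relative to wild type and mutant plate controls; inactive = inhibition below 50%.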

assay: loss of swimming-algae plug formation – whole organism, Chlamydomonas reinhardtii, WT vs cilia-less mutant, absorbance, 96-well, primary screen (AID 463189); conditions: Chlamydomonas reinhardtii gravitaxis, OD600 absorbance, 2 days; at 10 µM; hits give high values;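 also: 0% = wild type cc124 cells in DMSO and 100% = ciliumless bld1 mutant cells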

Row | SMILES | inhibition
1 | COc1ccc(CCNC[C@@H](O)c2ccc(O)cc2)cc1OC | -0.226% (inactive)
2 | CCN(Cc1ccncc1)C(=O)C(CO)c1ccccc1 (configuration not stated) | 7.61% (inactive)
3 | O=C1C2C=CC=CC2=NC(=S)N1CCN1CCC(=C(c2ccc(F)cc2)c2ccc(F)cc2)CC1 (configuration not stated) | -0.94% (inactive)
4 | CN(C)CC[C@@H](c1ccc(Cl)cc1)c1ccccn1 | 32.3% (inactive)
5 | COc1cc2nc(N3CC=[N+](C(=O)c4ccco4)CC3)nc(N)c2cc1OC | 6.38% (inactive)
6 | NC(=O)c1cnccn1 | 1.54% (inactive)
7 | COc1cc(C(O)CO)ccc1OS(=O)(=O)O (configuration not stated) | -4.77% (inactive)
